Source: PubChem BioAssay AID651551 (Sanford-Burnham Center for Chemical Genomics, 2012)

Each compound was assayed against PEG-3 (UniProt Q6IN02) (assay: GAPDH versus PEG-3 reporter suppression – cell-based, luminescence, counter-screen for PEG-3 promoter inhibitor project, SAR follow-up (AID 651551)). Conditions: HeLa PEG-Prom / GAPDH luciferase reporter, 6 or 24 h, run 3, 24 h; at 99 µM (top of the series).

| Compound | inhibition % (higher = more inhibition) |
| --- | --- |
| COCCCNC(=O)c1ccc(Cn2c(=O)c3ccccc3n(Cc3ccccc3C#N)c2=O)cc1 | 73.4% |
| COc1ccc(Cl)cc1Nc1nc(-c2sc(NC(=O)c3ccccc3)nc2C)cs1 | 60.5% |
| COc1ccccc1Nc1nc(-c2sc(NC(=O)c3ccco3)nc2C)cs1 | 21.6% |
| CCn1cc(C(=O)NCc2ccco2)c(=O)c2cc(S(=O)(=O)N3CCCC3)ccc21 | 46.7% |
| Cc1cc(NC(=O)c2ccccc2C)n(-c2nc3ccccc3[nH]2)n1 | 38% |
| COc1ccc(-n2nc(C(=O)NCC(=O)Nc3cccc(OC)c3)c3ccccc3c2=O)cc1 | 8.99% |
| CCn1nc(C(=O)Nc2nc(-c3ccccn3)cs2)c2ccccc2c1=O | 39.1% |
| Cc1nc(NC(=O)c2ccccc2)sc1-c1csc(Nc2cccc(Cl)c2C)n1 | -61.4% |
| CCCn1nc(C(=O)Nc2nc(-c3ccccn3)cs2)c2ccccc2c1=O | 40.8% |
| Cc1cc(NC(=O)c2ccccc2C(F)(F)F)n(-c2nc3ccccc3[nH]2)n1 | 94.1% |
| CCCn1nc(C(=O)Nc2nc3ccccc3s2)c2ccccc2c1=O | 16.5% |
| O=C(Nc1nc2ccccc2s1)c1nn(-c2ccccc2)c(=O)c2ccccc12 | -21.2% |
| COc1ccc(-n2nc(C(=O)NCC(=O)Nc3ccc(OC)c(OC)c3)c3ccccc3c2=O)cc1 | 34.1% |
| Cc1nc(NC(=O)c2ccccc2)sc1-c1csc(Nc2ccccc2)n1 | 76.8% |
| CCCn1nc(C(=O)Nc2nc(-c3ccncc3)cs2)c2ccccc2c1=O | 44.6% |
| O=C(Nc1nc(-c2ccccc2)cs1)c1nn(-c2ccccc2)c(=O)c2ccccc12 | 11.5% |
| Cc1nc(NC(=O)c2ccccc2)sc1-c1csc(Nc2ccccc2Cl)n1 | -104% |
| Cc1cc(NC(=O)c2ccccc2)n(-c2nc3ccccc3[nH]2)n1 | 79.1% |
| Cc1cc(NC(=O)c2cccc(C)c2C)n(-c2nc3ccccc3[nH]2)n1 | 3.97% |
| Cc1ccc(Cl)cc1Nc1nc(-c2sc(NC(=O)c3ccco3)nc2C)cs1 | -26.2% |
| COc1ccc(-n2nc(C(=O)NCC(=O)Nc3cc(OC)c(OC)c(OC)c3)c3ccccc3c2=O)cc1OC | 34.1% |
| Cc1cc(NC(=O)c2ccccc2)n(-c2nc3ccccc3n2C)n1 | 3.97% |
| O=C(Nc1nccs1)c1nn(-c2ccccc2)c(=O)c2ccccc12 | 29.1% |
